Earlier results, collected in article PMC11062922 (Nature Chemical Biology, 2023).

How the values were obtained:
[1] = tested on: JAK1(JH2domain-pseudokinase)
[2] = tested on: JAK2(JH1domain-catalytic)
[3] = tested on: RSK1(Kin.Dom.1-N-terminal)
[4] = tested on: RSK3(Kin.Dom.1-N-terminal)
[5] = tested on: TYK2(JH2domain-pseudokinase)

Measured: KINOMEScan

COc1cc(Nc2ncc3c(C)nc(-c4cc5ccccc5[nH]4)n3n2)cc(OC)c1OC [GW869516X]
active: AMPK-alpha1 89% | AMPK-alpha2 61% | BLK 60% | CIT 100% | CLK1 88% | CLK2 75% | CSNK2A1 96.4% | CSNK2A2 99.7% | DDR1 52% | DDR2 52% | DYRK1A 85% | DYRK1B 81% | EPHB1 58% | FLT3-autoinhibited 75% | FLT3 96.3% | GCN2(Kin.Dom.2,S808G) 88% | HIPK1 79% | INSRR 53% | [1] 98.5% | [2] 54% | KIT 72% | LCK 71% | MAP3K4 52% | MEK5 78% | MERTK 56% | MLK1 93.8% | MLK2 89% | MLK3 87% | NEK11 86% | NEK2 70% | NEK3 89% | NEK5 99% | NEK6 99.6% | NEK7 99.7% | NEK9 90% | PAK3 69% | PIP5K1C 89% | PIP5K2C 90.3% | PKAC-beta 51% | [3] 91.7% | [4] 66% | SLK 63% | SRC 90.1% | STK16 86% | SYK 53% | TBK1 58% | [5] 82% | ULK2 51% | WEE2 85%
